Experimental data: PubChem BioAssay (NCATS)
“And” between values parts separate entries of the source, which are not always exact repeats. Equal entries are not always repeated. Unmarked numbers belong to inactive results. Results filed as inconclusive are left out. Where a call stands in place of a potency, no number is given. The source made the active and inactive calls. Unless noted, calls follow the shape of the dose curve; as a rule, active = well fitted curve in the direction sought with a large enough effect; inconclusive = small, poorly fitted or top-dose-only effect, or another doubt; inactive = no such curve, though single readings can be large; an effect the other way counts as inactive or inconclusive.

Legend:
[1] = Cellular Toxicity (caspase-3) Jurkat (AID 655); settings: Jurkat caspase-3 activation, luminescence, DMSO = 0%, tamoxifen = 100%; at 92.2 µM (top of the series);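 also: cells exposed to compound for 16 h at 37 °C before reading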
In short: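 Jurkat cells (5000/well) in complete medium exposed 16 h at 37 C; caspase-3/7 activity read by Caspase-Glo luminescence after 20 min at room temperature. Normalized to DMSO and 100 uM tamoxifen; AC50 from Hill fits.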

[2] = Cellular Toxicity (caspase-3) HUV-EC-C (AID 656)
In short: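 HUV-EC-C cells (1000/well) in complete medium, compound-treated 16 h at 37 °C; caspase-3/7 activity read by Caspase-Glo 3/7 luminescence. Normalized to DMSO (basal) and 100 uM tamoxifen (100%); AC50 from Hill-equation concentration-response fits.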

[3] = Cellular Toxicity (caspase-3) SHSY5Y (AID 657)
In short: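 SH-SY5Y human neuroblastoma cells, 1500/well, exposed to compound for 16 hours at 37 °C in complete medium. Caspase-3/7 activity read by Caspase-Glo luminescence after 1 hr at room temperature, normalized to DMSO and 10 uM staurosporine; AC50 from Hill fit.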

[4] = Cellular Toxicity (caspase-3) MRC-5 (AID 659)
In short: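 Luminescent Caspase-Glo 3/7 read-out (1 h, room temperature) after a 16 h, 37 °C compound exposure of MRC-5 lung fibroblasts at 1500 cells/well. Concentration-response AC50 from Hill equation; 0% DMSO, 100% 10 uM staurosporine.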

[5] = Cellular Toxicity (caspase-3) Mesangial (AID 660);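 also: cells exposed to compound for 16 h before the caspase read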
In short: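 AC50 values come from Hill-equation fits of caspase 3/7 activation, measured as Caspase-Glo luminescence in human glomerular mesangial cells exposed to compound for 16 h at 37 °C; 100% set by 100 uM tamoxifen.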

[6] = Cellular Toxicity (caspase-3) H-4-II-E (AID 663); settings: Potency: caspase-3 activation;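 also: cells exposed to compound for 16 hr before readout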
In short: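 Caspase 3/7 activation measured by luminescent aminoluciferin substrate cleavage after 16 hr compound treatment of H-4-II-E cells in complete medium. Increase normalized between DMSO (basal) and 100 uM tamoxifen (100%); Hill-equation AC50 from concentration-response.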

[7] = Cellular Toxicity (caspase-3) Hek293 (AID 664);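 also: cells exposed to compound for 16 h at 37 °C before readout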
In short: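 Apoptosis readout: Caspase-Glo 3/7 signal in human HEK293 cells following 16-hour compound incubation. Responses scaled between DMSO baseline and 100 uM tamoxifen.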

[8] = Cellular Toxicity (caspase-3) Renal Proximal Tubule (AID 667);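 also: cells exposed to compound for 16 hours at 37 °C before detection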
In short: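 Freshly isolated primary rat kidney proximal tubule cells, 1000/well, treated 16 hr at 37 °C, then Caspase-Glo 3/7 luminescence after 1 hr. Normalized to DMSO and 10 uM staurosporine; AC50 from Hill fit.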

[9] = MultiTox-Fluor Cytotoxicity Assay - LYMP1-001 - Dead Cells (AID 946)
In short: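 AC50 from Hill fit of concentration-response; data normalized to DMSO (basal) and 15 uM tetraoctylammonium bromide (100%). LYMP1-001 lymphoblastoid cells, 2500/well, 16 hr compound at 37 C; dead-cell protease fluorescence, Ex/Em 485/520.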

[10] = MultiTox-Fluor Cytotoxicity Assay - LYMP1-002 - Live Cells (AID 955)
In short: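 In this qHTS viability format, lymphoblastoid cells (LYMP1-002, human) received compound for 16 hr at 37 C. Fluorogenic GF-AFC cleavage by viable cells was detected at 405/510 nm after 1 h at room temperature.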

[11] = MultiTox-Fluor Cytotoxicity Assay - LYMP1-002 - Dead Cells (AID 960); also: nearly all actives have a fitted effect of over 60% in size
In short: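 Concentration-dependent increases in membrane-leaked protease activity are quantified in LYMP1-002 cells after 16 hr treatment; values are normalized against DMSO and tetraoctylammonium bromide (15 uM) controls and AC50 derived by Hill modeling.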

[12] = MultiTox-Fluor Cytotoxicity Assay - LYMP1-003 - Dead Cells (AID 961); also: nearly all actives have a fitted effect of over 70% in size
In short: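 Human lymphoblastoid LYMP1-003 cells (2500/well) were treated with compounds for 16 hr at 37 C in complete medium. Dead-cell protease release was read by bis-AAF-R110 fluorescence (Ex/Em 485/520). AC50 came from Hill fits, normalized to DMSO and 15 uM tetraoctylammonium bromide.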

[13] = MultiTox-Fluor Cytotoxicity Assay - LYMP1-003 - Live Cells (AID 962);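 also: cytotoxic hits lower the live-cell protease signal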
In short: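 Human lymphoblastoid line LYMP1-003 in complete culture medium, treated 16 hr with titrated compounds. Viable cells quantified via cell-permeant GF-AFC substrate fluorescence; AC50 derived by Hill fitting.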

[14] = Cell Viability - LYMP1-003 - Assay at 40 hr (AID 964); also: nearly all actives have a fitted effect of over 60% in size; also: potency is read from the fitted curve at half-maximal effect
In short: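 Acute toxicity is scored as a concentration-dependent loss of intracellular ATP in LYMP1-003 cells (2500/well, complete medium) after 40 hr at 37 C, measured by CellTiter-Glo luminescence; AC50 values derive from standard Hill modelling.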

[15] = Cell Viability - LYMP2-005 (AID 967)
In short: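 Human lymphoblastoid LYMP2-005 cells, 2,500 per well in complete medium, rested 5 h at 37C then compound-treated 24 h at 37C. Intracellular ATP read by CellTiter-Glo luminescence after 30 min at room temperature; AC50 from Hill-equation fits of concentration-response data.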

[16] = Cell Viability - LYMP2-011 (AID 969); also: nearly all actives have a fitted effect of over 60% in size
In short: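 Cells seeded at 2500 per well rest 5 hr before compound addition, then incubate 24 hr at 37 C. CellTiter-Glo reagent is added for 30 min at room temperature before luminescence detection.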

[17] = Cell Viability - LYMP2-013 (AID 970); also: nearly all actives have a fitted effect of over 55% in size
In short: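 In complete culture medium, human lymphoblastoid cells were dosed for 24 hr at 37 C, with tetraoctylammonium bromide (6.4pM to 92 uM) as positive control. Viability reflects luciferase-based ATP signal; AC50 derived from concentration-response curves.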

[18] = Cell Viability - LYMP2-017 (AID 972); also: nearly all actives have a fitted effect of over 55% in size
In short: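 In this qHTS format, lymphoblastoid cells in complete medium receive test compound for a day at 37 C before ATP content is quantified by luciferase luminescence. Reported AC50 figures come from standard Hill-equation curve fitting.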

[19] = Cell Viability - LYMP2-002 (AID 977);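 also: compound exposure lasted 24 h at 37 °C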
In short: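 Human lymphoblastoid cells (2500/well) in complete medium were preincubated 5 hr at 37 C, then exposed to compounds for 24 hr at 37 C. Intracellular ATP was read by CellTiter-Glo luminescence; AC50 came from Hill-equation concentration-response fits.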

[20] = qHTS assay for small molecule agonists of the antioxidant response element (ARE) signaling pathway measured by Nrf2-dependant transcriptional activity - cell viability counter screen (AID 720653; active = well fitted curve in the direction sought with a large enough effect in the repeat runs; an effect the other way counts as inactive or inconclusive); settings: ARE-bla HepG2 viability, CellTiter-Glo ATP luminescence, 16 h; max response: stronger effect = lower value
In short: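 Cytotoxicity counter screen: intracellular ATP quantified by CellTiter-Glo luminescence in the same ARE-bla HepG2 plates, after 16 h compound exposure and a 2 h beta-lactamase substrate step.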

Row | Structure (SMILES) | caspase-3 activation [1] | outcome [2] | outcome [3] | outcome [4] | outcome [5] | Potency [6] | outcome [7] | outcome [8] | Potency [9] | Potency [10] | Potency [11] | Potency [12] | Potency [13] | Potency [14] | Potency [15] | Potency [16] | Potency [17] | Potency [18] | Potency [19] | max response [20]
1 | O[C@@H]([C@H](O)[C@@H](O)CBr)[C@@H](O)CBr | 0.213% | inactive | inactive | inactive | inactive | inactive | inactive | inactive | inactive | inactive | inactive | inactive | inactive | inactive | inactive | inactive | inactive | inactive | inactive | 2.11%
2 | Cc1cccc(O)c1 |  |  |  |  |  |  |  |  |  |  |  |  |  |  |  |  |  |  |  | 2.52% and 7.45%
3 | O=S(=O)(O)c1ccccc1 | 0.148% | inactive | inactive | inactive | inactive | inactive | inactive | inactive | inactive | inactive | inactive | inactive | inactive | inactive | inactive | inactive | inactive | inactive | inactive | 11%
4 | O=C1CCc2ccccc2O1 | 1.5% | inactive | inactive | inactive | inactive | inactive | inactive | inactive | inactive | inactive | inactive | inactive | inactive | inactive | inactive | inactive | inactive | inactive | inactive | 2.06%
5 | CC1(C)S[C@@H]2[C@H](NC(=O)COc3ccccc3)C(=O)N2[C@H]1C(=O)O |  |  |  |  |  |  |  |  |  |  |  |  |  |  |  |  |  |  |  | -8.85%
6 | c1ccc2scnc2c1 | -0.459% | inactive | inactive | inactive | inactive | inactive | inactive | inactive | inactive | inactive | inactive | inactive | inactive | inactive | inactive | inactive | inactive | inactive | inactive | -3.11%
7 | O=C(O)c1ccccc1C(c1ccc(O)cc1)c1ccc(O)cc1 | 1.36% | inactive | inactive | inactive | inactive | inactive | inactive | inactive | inactive | inactive | inactive | inactive | inactive | inactive | inactive | inactive | inactive | inactive | inactive | -7.19% and 7.52%
8 | COc1c2ccoc2cc2oc(=O)ccc12 | -0.404% | inactive | inactive | inactive | inactive | inactive | inactive | inactive | inactive | inactive | inactive | inactive | inactive | inactive | inactive | inactive | inactive | inactive | inactive | 3.31%
9 | S=C1NC=NC2N=CNC12 (stereo not given) | 20.1% | inactive | inactive | inactive | inactive | inactive | inactive | inactive | inactive | inactive | inactive | inactive | inactive | 1580 nM (active) | inactive | inactive | inactive | inactive | inactive | 
10 | Cc1ccc(N)c([N+](=O)[O-])c1 | -0.471% | inactive | inactive | inactive | inactive | inactive | inactive | inactive | inactive | inactive | inactive | inactive | inactive | inactive | inactive | inactive | inactive | inactive | inactive | -14.8% and -1.11%
11 | CC(=O)OC/C=C(\C)CCC=C(C)C | 1.05% | inactive | inactive | inactive | inactive | inactive | inactive | inactive | inactive | inactive | inactive | inactive | inactive | inactive | inactive | inactive | inactive | inactive | inactive | -2.65% and 12.5%
12 | CCCCOCCO | 0.121% and 0.365% | inactive | inactive | inactive | inactive | inactive | inactive | inactive | inactive | inactive | inactive | inactive | inactive | inactive | inactive | inactive | inactive | inactive | inactive | 4.17% and -5.63% and -2.53%
13 | O=C1c2ccccc2C(=O)C1c1ccc2ccccc2n1 | -10.4% | inactive | inactive | inactive | inactive | inactive | inactive | inactive | inactive | inactive | inactive | inactive | inactive | inactive | inactive | inactive | inactive | inactive | inactive | 
14 | CCC(O)OC(O)CC (stereo not given) | 0.389% and 0.685% | inactive | inactive | inactive | inactive | inactive | inactive | inactive | inactive | inactive | inactive | inactive | inactive | inactive | inactive | inactive | inactive | inactive | inactive | 1.91% [middle of 4 runs]
15 | CC1=CC(C)(C)Nc2ccccc21 | -0.184% and 0.591% | inactive | inactive | inactive | inactive | inactive | inactive | inactive | inactive | inactive | inactive | inactive | inactive | inactive | inactive | inactive | inactive | inactive | inactive | 0.655% and 4.88%
16 | CN(C)CCCCCCN(C)C | -2.92% | inactive | inactive | inactive | inactive | inactive | inactive | inactive | inactive | inactive | inactive | inactive | inactive | inactive | inactive | inactive | inactive | inactive | inactive | 1.08%
